The values below come from PubChem BioAssay (Tox21).

Each structure is given as a SMILES string. Inconclusive results are not listed. Where a call stands in place of a potency, no number is given. Active and inactive are the calls of the source. Calls follow the shape of the dose curve; as a rule, active = well fitted inhibition curve with a large enough effect in the repeat runs; inconclusive = weak or mixed curves; inactive = no such curve, though single readings can be large or run the other way.
Potency is read from the fitted curve at half-maximal effect.

Sequence of Cytochrome P450 1A2 (Homo sapiens) (P05177 whole entry, looked up): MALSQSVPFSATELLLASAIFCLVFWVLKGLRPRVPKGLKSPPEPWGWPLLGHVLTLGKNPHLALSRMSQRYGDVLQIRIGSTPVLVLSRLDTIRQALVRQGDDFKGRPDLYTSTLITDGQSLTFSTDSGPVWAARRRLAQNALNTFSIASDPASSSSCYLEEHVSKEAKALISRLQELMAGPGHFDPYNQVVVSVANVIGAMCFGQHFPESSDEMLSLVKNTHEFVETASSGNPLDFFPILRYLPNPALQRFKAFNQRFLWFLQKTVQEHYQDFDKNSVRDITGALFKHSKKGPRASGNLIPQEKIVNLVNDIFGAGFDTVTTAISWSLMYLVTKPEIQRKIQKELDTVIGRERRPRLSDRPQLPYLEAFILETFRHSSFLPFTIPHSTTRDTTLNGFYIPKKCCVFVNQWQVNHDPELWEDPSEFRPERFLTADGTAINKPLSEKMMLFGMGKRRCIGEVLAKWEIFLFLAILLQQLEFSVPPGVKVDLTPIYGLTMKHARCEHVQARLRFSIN

The experiment has as its target Cytochrome P450 1A2 (Homo sapiens) (UniProt P05177). As to the kind of experiment: Cytochrome P450 Family 1 Subfamily A Member 2 (CYP1A2) small molecule antagonists: luciferase reporter qHTS assay (AID 1671199). Also: nearly all actives have a fitted effect of over 50% in size. To be noted: P450-Glo CYP1A2 enzyme, luciferin luminescence, 1 h; series mostly up to 115 µM. From the text: National Center for Advancing Translational Sciences [NCATS]
U.S. Environmental Protection Agency [EPA]
National Institutes of Environmental Health Sciences [NIEHS]
National Toxicology Program [NTP]
U.S. Food and Drug Administration [FDA]
Cytochrome P450 (CYP) enzymes are membrane-bound hemeproteins that play a key role in metabolism of drugs and xenobiotics. Evaluation of the effect of chemicals on CYP isozymes is useful to minimize the adverse drug reactions and toxicities in drug development process. Tox21 chemicals were tested for their effect on CYP enzyme activities by using P450-Glo (TM) screening systems (Promega Corporation, Madison, WI). These systems provide a luminescent method containing proluciferin substrates and are converted to luciferin products by CYP isozymes. The luciferin products formed are detected with a luciferin detection reagent, and the amount of light produced is proportional to CYP activity. P450-Glo (TM) CYP1A2 screening system (Catalog. No. V9770) was used to detect the compounds that interfere in CYP1A2 activity. The positive control compound used for CYP1A2 assay is furafylline (Sigma-Aldrich, St. Louis, MO).
Tox21 Assay Protocol Summary:
Two ul of enzyme-substrate mix was dispensed into medium binding white/solid 1536-well plates (Greiner Bio-One North America Inc., Monroe, NC) using a BioRaptr Flying Reagent Dispenser (FRD, Beckman Coulter, Brea, CA). Compounds dissolved in DMSO and positive control (furafyllline) were transferred to the assay plates at 23 nl using a Pintool station (Wako, San Diego, CA). The assay plates were incubated at room temperature for 10 min. Then 2 ul of NADPH regeneration solution was added to each well of the assay plates using an FRD and incubated at room temperature for 1 h. The reaction was stopped by adding 4 ul of detection reagent using an FRD and after 20 min incubation at room temperature the luminescence signal was measured using a ViewLux plate reader (Perkin Elmer, Shelton, CT). Data were expressed as relative luminescence units.
A general note: A reporter such as luciferase makes a cellular process visible.
For `CCCCOc1ccc(N)cc1`, the Potency is 11.2 µM (active). On to `CS(C)=O`, for which the Potency entry is “inactive”. `CCC1=C(C)CN(C(=O)NCCc2ccc(S(=O)(=O)NC(=O)NC3CCC(C)CC3)cc2)C1=O` (stereo not given): the Potency entry is “inactive”.

For the molecule `CCCCCCCCS`, the Potency result is “inactive”. In the case of `CCCc1nc(C)c2c(=O)[nH]c(-c3cc(S(=O)(=O)N4CCN(CC)CC4)ccc3OCC)nn12`, the Potency result is “inactive”. With `Nc1ccccc1Nc1ccccc1`, the Potency is 7.12 µM (active).

As to `CCOc1ccc(NC(C)=O)cc1N`, the Potency was 16.1 µM (active).

In the case of `CCCC1CCCC(=O)O1` (stereo not given), the Potency entry was “inactive”. Consider `CCOc1ccc2c(c1)C(C)CC(C)(C)N2` (stereo not given), for which the Potency is 35.6 µM (active). `CCc1c(C)[nH]c2c1C(=O)C(CN1CCOCC1)CC2` (stereo not given): the Potency entry is “inactive”. Consider `COc1ccc(/C(C)=C/C(=O)O)c(OC)c1`, for which the Potency entry is “inactive”. On to `C=CCCC`, for which the Potency entry was “inactive”. Consider `CC(=O)Nc1ccn(C2COC(COC(=O)c3ccccc3)O2)c(=O)n1` (stereo not given), for which the Potency is 24.5 µM (active). Regarding `CCCCCCCCCCCCN1CCOCC1`, the Potency entry was “inactive”.

Consider `C[C@H]1C[C@H]2[C@@H]3CCC4=CC(=O)C=C[C@]4(C)[C@@]3(F)[C@@H](O)C[C@]2(C)[C@@]1(O)C(=O)COP(=O)(O)O`, for which the Potency result was “inactive”. For `O=C(c1ccc(Cl)cc1)c1ccc(Cl)cc1`, the Potency was 2.52 µM (active). Regarding `CC(C)=CCC/C(C)=C/C=N/O`, the Potency was 39.9 µM (active). Consider `Clc1cccc(C(c2ccc3nc[nH]c3c2)n2ccnc2)c1` (stereo not given), for which the Potency was 15.5 µM (active). Next, `FC1(F)C(F)(F)C(F)(F)C2(F)C(F)(C1(F)F)C(F)(F)C(F)(F)C1(F)C(F)(F)C(F)(F)C(F)(F)C(F)(F)C12F` (stereo not given): “inactive”. Consider `CCC(=O)O[C@]1(C(=O)COC)[C@@H](C)C[C@H]2[C@@H]3CCC4=CC(=O)C=C[C@]4(C)C3(F)[C@@H](O)C[C@@]21C` (stereo not given in full), for which the Potency entry was “inactive”. With `CCCC1CCOC(C)S1` (stereo not given), the Potency result was “inactive”.

As for `CCCCCCCCCCCCSC#N`, the Potency is 7.96 µM (active). To `CCCCCCCCCCCCSCCOCCO` belongs 15.5 µM (active); to `CC(C(=O)O)c1ccc2c(c1)Cc1cccnc1O2` (stereo not given), “inactive”. Consider `CC(=O)OCC(=O)[C@@]1(O)CC[C@H]2[C@@H]3CCC4=CC(=O)C=C[C@]4(C)[C@@]3(F)[C@@H](O)C[C@@]21C`, for which the Potency entry was “inactive”. Turning to `O=C1OC(=O)C2CC=CCC12` (stereo not given), the Potency entry was “inactive”. Consider `COC(=O)C(C)(C)C`, for which the Potency was 40.5 µM (active). For `Clc1nc2ccccc2nc1Cl`, the Potency was 5.09 µM (active). In the case of `CCOc1cc(OCC)c(C(C)=O)cc1OCC`, the Potency was 1.11 µM (active). For `CCC(=O)O[C@@H]1C[C@H]2CC[C@]1(C)C2(C)C`, the Potency result was “inactive”. Turning to `O=C1c2ccccc2C(=O)c2c1ccc(O)c2O`, the Potency is 25.7 µM (active). Take `C=CC(C)(O)CC/C=C(/C)CCC=C(C)C` (stereo not given): the Potency is 39.9 µM (active).

Turning to `CCCC(=O)OCc1ccccc1`, the Potency result was “inactive”. For `COC(=O)Cc1cccc2ccccc12`, the Potency is 20 µM (active). With `COc1cc(C)c(Cc2cnc(N)nc2N)cc1OC`, the Potency result was “inactive”. Turning to `CC(CCl)OC(C)CCl` (stereo not given), the Potency result was “inactive”. For `CC(C)(C)NCC(O)COc1ccc(NC(=O)NC2CCCCC2)cc1` (stereo not given), the Potency entry is “inactive”. Take `OCCc1ccncc1`: the Potency was 22.4 µM (active).

`Nc1nc(Cl)nc2c1ncn2[C@H]1C[C@H](O)[C@@H](CO)O1`: the Potency is 28.1 µM (active). As for `O=C1c2ccccc2C(=O)C1c1ccc2ccccc2n1`, the Potency is 2.22 µM (active).
